Test [1] in a line: Viability qHTS for spleen associated tyrosine kinase inhibitor (SYKi) naive MV4-11 cells (AID 1963823). Also: nearly all actives have a fitted effect of over 40% in size. Particulars: MV4-11 AML viability, CellTiter-Glo luminescence, 72 h; series mostly up to 45 µM. The method, boiled down: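 In this viability screen, compounds acted on SYK inhibitor naive MV4-11 cells for three days (72 hr, 37 C). Remaining viable cells were measured by CellTiter-Glo luminescence following a 10 min room-temperature development.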
For orientation: In qHTS, concentration-response curves come from the screen itself.

The nature of test [2]: Viability qHTS for spleen associated tyrosine kinase inhibitor (SYKi) drug resistant MV4-11 cells (AID 1963824). Also: nearly all actives have a fitted effect of over 35% in size. The following applies: SYKi-resistant MV4-11 viability, CellTiter-Glo, 72 h; series mostly up to 45 µM. The method, boiled down:
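SYK-inhibitor-resistant MV4-11 AML cells were seeded at 500 per well onto compound and cultured 72 hours (37 °C, 5% CO2). CellTiter-Glo was then added, and after 10 min at room temperature, luminescence gave viability.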

Results filed as inconclusive are left out. A number with no mark means an inactive call. Active and inactive are the calls of the source. Calls follow the shape of the dose curve; as a rule, active = well fitted cell-killing curve with a large enough effect; inconclusive = small, poorly fitted or top-dose-only effect, or effect the other way; inactive = no such curve, though single readings can be large or run the other way.
Potency is read from the fitted curve at half-maximal effect.

As for `CC(O)(C(=O)O)C1CCC2(C)C1CCC1(C)C2CCC2C3(C)CCC(O)C(C)(COC4OC(CO)C(O)C(O)C4O)C3CCC21C` (centres undefined), the Potency entry in test [1] and in test [2] was “inactive” in each case.
As to `C=C1C(=O)OC2/C=C(\COC(C)=O)CC/C=C(\C=O)CC(OC(=O)CC(C)C)C12` (centres undefined), the Potency in test [1] is 1.26 µM (active); in test [2], 1.12 µM (active).
`CC1(CO)CC[C@]2(C(=O)O[C@@H]3O[C@H](CO)[C@@H](O)[C@H](O)[C@H]3O)CC[C@]3(C)C(=CCC4[C@@]5(C)CC[C@H](O[C@@H]6O[C@H](C(=O)O)[C@@H](O)[C@H](O)[C@H]6O)C(C)(C)C5CC[C@]43C)C2C1` (some centres undefined): the viability (% of control) in test [1] is 87.4% [at 9.25 µM]. The viability, % of control in test [2] was 104% [at 9.25 µM].
For `O=C(COc1ccc(C(=O)c2ccccc2)cc1)NC1CCN(Cc2ccccc2)CC1`, the Potency was 9.2 µM (active) in test [1] and 7.31 µM (active) in test [2].
In the case of `C[C@@H]1O[C@@H](O[C@H]2[C@H](O[C@H]3CC[C@@]4(C)C(CC[C@]5(C)C4CC=C4C6CC(C)(C)CC[C@]6(C(=O)O[C@@H]6O[C@H](CO[C@@H]7O[C@H](CO)[C@@H](O[C@@H]8O[C@@H](C)[C@H](O)[C@@H](O)[C@H]8O)[C@H](O)[C@H]7O)[C@@H](O)[C@H](O)[C@H]6O)CC[C@]45C)[C@]3(C)CO)OC[C@H](O)[C@@H]2O)[C@H](O)[C@H](O)[C@H]1O` (some centres undefined), the viability (% of control) in test [1] is 69.6% [at 9.25 µM]. The viability, % of control in test [2] was 88.1% [at 9.25 µM].
Take `C=C1C(OC(C)=O)C(=O)C2C(C)(C)C(O)CCC2(C)C1CC(OC(C)=O)/C(C)=C/COC(C)=O` (centres undefined): the Potency result in test [1] and in test [2] was “inactive” each time.
Consider `Cc1noc(-c2ccc(-c3ccc(C4(C(=O)O)CC4)cc3)cc2)c1NC(=O)O[C@H](C)c1ccccc1`, for which the Potency in test [1] was 16.6 µM (active); in test [2], 11.8 µM (active).
Consider `COc1c2ccoc2cc2oc(CO[C@@H]3O[C@H](CO)[C@@H](O)[C@H](O)[C@H]3O)cc(=O)c12`, for which the Potency result in test [1] and in test [2] was “inactive” in each case.
`COC(=O)C1=CO[C@@H](O[C@@H]2O[C@H](CO)[C@@H](O)[C@H](O)[C@H]2O)[C@H]2[C@@H]1[C@H](O)[C@H](O)[C@]2(C)O`: the Potency result in test [1] and in test [2] was “inactive” throughout.
For `C[C@@H]1O[C@@H](O[C@H]2[C@H](O)[C@@H](O[C@@H]3O[C@H](CO)[C@@H](O)[C@H](O[C@@H]4O[C@H](CO)[C@@H](O)[C@H](O)[C@H]4O)[C@H]3O)[C@H](O[C@H]3CC[C@@]4(C)C(=CC[C@@H]5C4CC[C@@]4(C)C5C[C@@H]5OC6(CC[C@@](C)(CO[C@@H]7O[C@H](CO)[C@@H](O)[C@H](O)[C@H]7O)O6)[C@@H](C)[C@@H]54)C3)O[C@@H]2CO)[C@H](O)[C@H](O)[C@H]1OC1OC(CO)C(O)C(O)C1O` (some centres undefined), the viability (% of control) in test [1] is 77.4% [at 9.25 µM]. In addition, the viability, % of control in test [2] is 109% [at 9.25 µM].
For `C#CCN(Cc1cc2c(=O)[nH]c(C)nc2cc1Br)c1ccc(C(=O)NCc2cccnc2)cc1`, the Potency result in test [1] and in test [2] was “inactive” in each case.
As to `CCOC(=O)[C@@H](N)Cc1ccc(-c2cc(O[C@H](c3ccc(Cl)cc3-n3ccc(C)n3)C(F)(F)F)nc(N)n2)cc1`, the figures for the Potency in test [1] and in test [2] were 8.33 µM (active) and 4.17 µM (active), respectively.
On to `COc1ccc2[nH]c3c(c2c1)CCN[C@]31CS[C@@H]2c3c(OC(C)=O)c(C)c4c(c3[C@H](COC1=O)N1[C@@H]2[C@H]2c3c(cc(C)c(OC)c3O)C[C@@H]([C@@H]1O)N2C)OCO4`, for which the Potency in test [1] is 0.0015 µM (active); in test [2], 0.0011 µM (active).
For the compound `CC1(C)CC[C@]2(C(=O)O)[C@H](O)C[C@]3(C)C(=CCC4[C@@]5(C)CC[C@H](O[C@@H]6OC[C@@H](O)[C@H](O)[C@H]6O)[C@@](C)(C(=O)O)C5CC[C@]43C)[C@@H]2C1` (some centres undefined), the Potency result in test [1] and in test [2] was “inactive” throughout.
Turning to `C/C(=C\CO)CC/C=C(\C)C(=O)O[C@H]1[C@H](OC2OC=C(C(=O)O)C3CCC(C)(O)C23)O[C@H](CO)[C@@H](O)[C@@H]1O` (some centres undefined), the Potency entry in test [1] and in test [2] was “inactive” each time.
On to `NCCCC[C@H](NC(=O)[C@@H]1Cc2ccccc2CN1C(=O)CCC(=O)c1ccccc1)C(=O)NCC(c1ccccc1)c1ccccc1`, for which the Potency in test [1] is 20.6 µM (active); in test [2], 13 µM (active).
Consider `COc1ccc(-c2ccc3c(N4CCOCC4)nc(N4CC(C)OC(C)C4)nc3n2)cc1CO` (centres undefined), for which the Potency in test [1] was 0.291 µM (active); in test [2] it was 1.03 µM (active).
As for `CN[C@H]1CN(c2ccc3c(=O)c(C(=O)O)cn(-c4nccs4)c3n2)C[C@@H]1OC`, the Potency in test [1] is 0.605 µM (active); in test [2] it was 0.428 µM (active).
In the case of `O=C(OCC1=C[C@@H](O)[C@@H]2C=CO[C@@H](O[C@@H]3O[C@H](CO)[C@@H](O)[C@H](O)[C@H]3O)[C@H]12)c1ccc(O)cc1`, the Potency entry in test [1] and in test [2] was “inactive” each time.
As to `CC1CCC2(C(=O)O)CCC3(C)C(=CCC4C5(C)CCC(O)C(C)(CO)C5CCC43C)C2C1(C)O` (centres undefined), the Potency result in test [1] and in test [2] was “inactive” each time.
In the case of `Cc1oc2nc3c(c(NC(=O)CN4CCCC4=O)c2c1C)CCCC3`, the Potency result in test [1] and in test [2] was “inactive” throughout.
Take `C=CC(C)(O)CO[C@@H]1O[C@H](CO)[C@@H](O)[C@H](O)[C@H]1O` (some centres undefined): the Potency entry in test [1] and in test [2] was “inactive” each time.
As to `CC(=O)O[C@@H]1[C@H](O[C@@H]2O[C@H](CO)[C@@H](O)[C@H](O)[C@H]2O)[C@@H](O[C@@H]2O[C@@H](C)[C@H](O)[C@@H](O[C@@H]3O[C@H](CO)[C@@H](O)[C@H](O)[C@H]3O)[C@H]2O)[C@H](OC(=O)C23CCC4(C)C(=CCC5C6(C)CC(O)C(O[C@@H]7O[C@H](C(=O)O)[C@@H](O)[C@H](O)[C@H]7O)C(C)(C(=O)O)C6CCC54C)C2CC(C)(C)CC3O)O[C@@H]1C` (some centres undefined), in test [1], the viability (% of control) was 92% [at 9.25 µM]. For the same compound, in test [2], the viability, % of control was 102% [at 9.25 µM].
Take `C[C@H]1O[C@@H](O[C@H]2CC[C@@]3(C)C(CC[C@]4(C)C3CC=C3C5CC(C)(C)CC[C@]5(C(=O)O)CC[C@]34C(=O)O)C2(C)C)[C@H](O)[C@@H](O)[C@@H]1O` (some centres undefined): the Potency result in test [1] and in test [2] was “inactive” each time.
Regarding `CC1(C)C2CCC(CO[C@@H]3O[C@H](CO[C@@H]4OC[C@](O)(CO)[C@H]4O)[C@@H](O)[C@H](O)[C@H]3O)C1C2` (some centres undefined), the Potency entry in test [1] and in test [2] was “inactive” in each case.
For the compound `O=C(O)c1ccnc2cc(C(OCC3CCC(F)(F)CC3)c3ccccc3Cl)[nH]c12` (centres undefined), the Potency entry in test [1] and in test [2] was “inactive” each time.
On to `O=C(NCCO)c1cccc(-c2cc(Nc3ccc(OC(F)(F)F)cc3)ncn2)c1`, for which the Potency in test [1] is 6.51 µM (active); in test [2] it was 5.8 µM (active).
Take `CC(C)(O)C1CC=C(C(=O)OC[C@H]2O[C@@H](OC(=O)C3=CCC(C(C)(C)O)CC3)[C@H](O)[C@@H](O)[C@@H]2O)CC1` (some centres undefined): the Potency entry in test [1] and in test [2] was “inactive” throughout.
Turning to `OC1COC(OCC2OC(OCCc3ccccc3)C(O)C(O)C2O)C(O)C1O` (centres undefined), the Potency entry in test [1] and in test [2] was “inactive” in each case.
With `CN(C)CCCn1cc(C2=C(c3c[nH]c4ccccc34)C(=O)NC2=O)c2ccccc21`, the Potency in test [1] is 0.0731 µM (active); in test [2] it was 0.116 µM (active).
With `CC(C)(Cc1nc(-c2ccc(O)cn2)no1)C(=O)NC1=C(C(=O)O)CCCC1`, the Potency result in test [1] and in test [2] was “inactive” each time.
In the case of `CC1=C(CCC(C)O[C@@H]2O[C@H](CO)[C@@H](O)[C@H](O)[C@H]2O)C(C)(C)CCC1=O` (some centres undefined), the Potency entry in test [1] and in test [2] was “inactive” each time.
For `CC1CCC2(C(=O)O)CCC3(C)C(=CCC4C5(C)CCC(O)C(C)(C(=O)O)C5CCC43C)C2C1(C)O` (centres undefined), the Potency entry in test [1] and in test [2] was “inactive” in each case.
As for `COc1cc(C(=O)OCC2=CCC3C(C(=O)O)=COC(O[C@@H]4O[C@H](CO)[C@@H](O)[C@H](O)[C@H]4O)C23)ccc1O` (some centres undefined), the Potency entry in test [1] and in test [2] was “inactive” in each case.
`COc1cc(C(C)C)c(Oc2cnc(N)nc2N)cc1I`: the Potency in test [1] and in test [2] was 10.3 µM (active) each time.
Take `CCNc1nc2c(ncn2[C@H]2C[C@H](O)[C@@H](CO)O2)c(=O)[nH]1`: the Potency entry in test [1] and in test [2] was “inactive” throughout.
On to `OC[C@H]1O[C@@H](OC/C=C/c2ccc(O)cc2)[C@H](O)[C@@H](O)[C@@H]1O`, for which the Potency entry in test [1] and in test [2] was “inactive” in each case.
On to `Oc1ccc2c(c1)OCC1(O)Cc3cc(O)c(O)cc3C21` (centres undefined), for which the Potency in test [1] and in test [2] was 3.66 µM (active) each time.
For `COc1cc(C(=O)OC[C@H]2O[C@@H](OC(C)(C)C(=O)O)[C@H](O)[C@@H](O)[C@@H]2O)cc(OC)c1O`, the Potency result in test [1] and in test [2] was “inactive” in each case.
On to `CCCN(CCC)C(=O)C1=Cc2ccc(-c3ccc(C(=O)N4CCCC4)cc3)cc2N=C(N)C1`, for which the Potency in test [1] was 8.33 µM (active); in test [2], 4.17 µM (active).
The matching figures for `CC/C=C\C(O)C(O)C1=C(C)C(=O)C2(O1)C(=O)NC(OC)(C(=O)c1ccccc1)C2O` (centres undefined): “inactive” and “inactive”.
Turning to `Nc1nc(Nc2ccc3c(c2)CCC(N2CCCC2)CC3)nn1-c1cc2c(nn1)-c1ccccc1CCC2` (centres undefined), the figures for the Potency in test [1] and in test [2] were 0.231 µM (active) and 0.366 µM (active), respectively.
Regarding `O=c1cc(NCCCN[C@@H]2CCOc3c(Br)cc(Br)cc32)[nH]c2ccsc12`, the Potency in test [1] is 10.3 µM (active); in test [2], 7.31 µM (active).
On to `CC(C)C1NC(=O)C2CCCN2C1=O` (centres undefined), for which the Potency result in test [1] and in test [2] was “inactive” throughout.
For the compound `C[C@@H]1O[C@@H](O[C@H]2[C@H](O[C@H]3[C@H](O[C@H]4CC[C@@]5(C)C(CC[C@]6(C)C5CC=C5[C@@H]7CC(C)(C)C[C@@H](O)[C@]7(C)CC[C@]56C)C4(C)C)O[C@H](C(=O)O)[C@@H](O)[C@@H]3O)O[C@H](C(=O)O)[C@H](O)[C@@H]2O)[C@H](O)[C@H](O)[C@H]1O` (some centres undefined), in test [1], the viability (% of control) was 101% [at 9.25 µM]. Also, in test [2], the viability, % of control was 89.8% [at 9.25 µM].
Taken in the same sequence, the figures for `C[C@@H]1O[C@@H](O[C@@H]2[C@@H](O)[C@H](O[C@H]3[C@H](O[C@H]4CC[C@@]5(C)C(CC[C@]6(C)C5CC=C5[C@@H]7CC(C)(C)CC[C@]7(C(=O)O[C@@H]7O[C@H](CO)[C@@H](O)[C@H](O)[C@H]7O)CC[C@]56C)C4(C)C)O[C@H](C(=O)O)[C@@H](O)[C@@H]3O)OC[C@H]2O)[C@H](O)[C@H](O)[C@H]1O` (some centres undefined) were 62.1% [at 9.25 µM] and 87.3% [at 9.25 µM].
Regarding `CC1CCCC[C@H]2C(=O)C=C[C@H](O)[C@@H]2CC(=O)O1` (some centres undefined), the Potency in test [1] and in test [2] was 0.731 µM (active) throughout.
